Assay results published in PubChem BioAssay AID1457 (National Center for Advancing Translational Sciences (NCATS), 2008).
Screen size: about 210,000 compounds; about 730 (0.35%) were called active. A call without a number means that no potency is given here. About 1% were inconclusive and are not listed. Calls follow the shape of the dose curve; as a rule, active = well fitted inhibition curve with a large enough effect; inconclusive = small, poorly fitted or top-dose-only effect; inactive = no such curve, though single readings can be large or run the other way. Only a selection was taken, and actives are over-represented in it overall.

Experiment: qHTS Assay for Identifying the Cell-Membrane Permeable IMPase Inhibitors: Potentiation with Lithium;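 also: IP1 builds up when IMPase is blocked and the TR-FRET signal falls; nearly all actives have a fitted effect of over 50% in size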
Conditions: CHO-M1 cells, IP1 TR-FRET (IP-One), carbachol + lithium; series mostly up to 59.4 µM
Description: NIH Chemical Genomics Center [NCGC]
NIH Molecular Libraries Probe Production centers Network [MLPCN]
Assay Submitter (PI): Wei Zheng
Lithium has been widely used for the treatment of bipolar disorder. But lithium has a narrow therapeutic index and it can cause side effects such as thirst, weight gain, tremor, polyuria and memory problems. Although the mechanism for lithium action in treatment of bipolar disorder is still not fully understood, inhibition of inositol monophosphatase (IMPase) and the subsequent depletion of the inositol pool in living cells have been implicated as the primary therapeutic benefit of lithium therapy. Therefore, a selective IMPase inhibitor with reduced side effects might be a good drug candidate to replace lithium for the treatment of bipolar disorder. Several IMPase inhibitors have been discovered previously. However, they are not suitable for therapeutic use because of their poor cell membrane penetrability or oral bioavailability; the development of new cell-permeable IMPase inhibitors is needed.
IMPase catalyzes the hydrolysis of inositol-1-phosphate (IP1) to release free inositol. Binding of an agonist to a Gq coupled GPCR results in the activation of PLC, which hydrolyzes the PIP2 to form inositol-1,4,5-trisphosphate (IP3) and diacyl glycerol (DAG). While DAG activates protein kinase C (PKC), IP3 triggers the elevation of intracellular free Ca2+. The IP3 is very rapidly inactivated by hydrolysis to IP2, IP1 and then inositol by a series of enzymes including IMPase. Free inositols are used for synthesis of PI and thus start another inositol cycle.
To identify new cell-permeable IMPase inhibitors, we developed a cell-based IMPase assay in which the cytosolic IP1 is measured by a time-resolved fluorescence resonance energy transfer (TR-FRET) assay. In this assay, an IP1 specific antibody is used to detect the labeled IP1 tracer. When the cell lysate contains the elevated IP1 due to the inhibition of IMPase, the TR-FRET between the labeled antibody and IP1 tracer is disrupted resulting in a reduction in the total signal. Since the TR-FRET is used, this cell-based assay is a homogenous assay without cell wash and medium change that is suitable for assay miniaturization and HTS. In this particular assay, a small amount of lithium is added to potentiate the response of weak activators.
NCGC Assay Protocol Summary:
A Chinese hamster ovary (CHO) cell line stably expressing the M1 receptor (CHO-M1) was obtained from ATCC and maintained in F-12 Kaighn's media (Invitrogen, Carlsbad, CA) supplemented with 10 % FBS, 100 units/ml penicillin, 100 ug/ml streptomycin and 250 ug/ml geneticin at 37C, 5% CO2 in a humidified atmosphere. Before the assay, aliquots of cells were frozen and stored at -135C. The assay was performed in 1536-well format. Data are reported for both the ratio of the two emission wavelengths, and also for the component 'donor' channel, Em2=620. […] AC50 values were determined from concentration-response data modeled with the standard Hill equation.
(1) Frozen CHO-M1 cells were thaw, washed once with fresh media and resuspended in F12K media containing 10% FBS, 100 units/ml penicillin and 100 ug/ml streptomycin. Cells were plated at 4ul/well (2000 cells) in white, tissue culture treated 1536-well plates, and then cultured at 37C, 5 % CO2 for 16 to 30 hours.
(2) Add 23 nl/well of compound in DMSO solution. The final titration for each compound was between 0.6 nM and 46 uM.
(4) Incubation at 37C, 5 % CO2 for 30 min.
(5) Add 1 ul/well of d2-conjugated IP1 (d2-IP1) and 1 ul/well of Eu+ cryptate conjugated anti-IP1 antibody (Eu+-Ab) prepared in the cell lysis buffer, both from the IP-One kit (Cisbio, MA).
(6) Incubate at room temperature for 10 minutes.
(7) Detect the assay plate (Ex = 320, Em1 =665 and Em2 620) in a ViewLux plate reader.
Potency is read from the fitted curve at half-maximal effect.

| Compound | Potency |
| --- | --- |
| CN(C)[C@@H]1C(=O)C(C(N)=O)=C(O)[C@@]2(O)C(=O)C3=C(O)c4c(O)cccc4[C@@](C)(O)C3CC12 (stereo not given in full) | 8.91 µM (active) |
| CC(=O)c1c(O)c(C)c(O)c(Cc2c(O)c3c(c(C(=O)/C=C\c4ccccc4)c2O)OC(C)(C)C=C3)c1O | inactive |
| COc1cc(C(c2c(O)c3ccccc3oc2=O)c2c(C)n(C)n(-c3ccccc3)c2=O)ccc1O (stereo not given) | inactive |
| O=C(O)C(=O)Cc1ccc2c(c1)OCO2 | inactive |
| c1ccc(N2CC[C@@]3(CCCNC3)C2)nc1 | inactive |
| Clc1ccccc1 | inactive |
| CC(C)(c1ccccc1)c1ccc(O)cc1 | inactive |
| O=P(O)(O)C(O)c1ccc2ccccc2c1 (stereo not given) | inactive |
| CC[N+](C)(CC)CCC[n+]1c(-c2ccccc2)c2cc(N)ccc2c2ccc(N)cc21 | inactive |
| O=C(CN1CCN(S(=O)(=O)c2ccc3ccccc3c2)CC1)NC(=O)NC1CCCCC1 | inactive |
| c1ccc(Cc2nn3c(Cn4cnc5ccccc54)nnc3s2)cc1 | inactive |
| O=c1oc2ccccc2c(O)c1C(c1ccccc1O)c1c(O)c2ccccc2oc1=O | 10 µM (active) |
| CN(C)C1C(=O)C(C(N)=O)=C(O)[C@@]2(O)C(=O)C3=C(O)c4c(O)cccc4[C@@](C)(O)C3C[C@@H]12 (stereo not given in full) | 10 µM (active) |
| CC[C@@](O)(C(=O)O)c1cc2n(c(=O)c1CO)Cc1cc3ccccc3nc1-2 | inactive |
| CCC(=O)CC(c1ccc([N+](=O)[O-])cc1)c1c(O)c2ccccc2oc1=O (stereo not given) | inactive |
